A selection: hits, their analogues and other compounds. The true share with any hit is near 7.8%.
Shh pathway inh: Sonic Hedgehog pathway inhibition. Shh-LIGHT2 Gli-luciferase reporter, 30 h. inhibition, % (concentration not given with the values). actives 2.1% (n = 22,000);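 active = mean inhibition across valid replicates above about 65%, limit read from the data; inconclusive = mean under the limit, yet half or more replicates past it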;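 note: pathway switched on by Shh-conditioned medium diluted 1 in 25 in low serum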
MITF inh: inhibitors of MITF. TRPM1 promoter luciferase, luminescence, 24 h. inhibition, % (test concentration not listed). actives 0.28% (n = 37,000). AID 2240; in the data active = inhibition above about 85%; inconclusive = no clear call, values can overlap the other calls; inactive = below about 68%;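 note: human melanocyte line stably carrying TRPM1 promoter luciferase reporter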
PD-1 reverse act: activators reversing PD-1 mediated T-cell inhibition; primary human CD4 T cells, PD-L1 beads, CellTiter-Glo 96 h; activation, % (test concentration not listed); 29,000 tested, under 10 active; call rule not given here;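 note: 0% = median vehicle wells and 100% = positive control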
NOMO-1 viab: STK33 inhibitor candidate reducing NOMO-1 cell viability | inhibition, % (concentration not given with the values) | actives 7.5% (n = 37,000) | AID 2330 | NOMO-1 AML viability, CellTiter-Glo luminescence, 72 h; in the data active = inhibition above about 80%; inconclusive = no clear call, values can overlap the other calls
* hit, by the source's call.

For O=C(Cc1ccccc1)c1ccccc1C(=O)NCc1ccc(F)cc1 the results were Shh pathway inh inconclusive, MITF inh 14, PD-1 reverse act -4 and NOMO-1 viab 18.
`Clc1ccc(-c2ncc3ccccn23)cc1` gave MITF inh 4, PD-1 reverse act -2 and NOMO-1 viab 129*.
COc1ccc(-c2nnc(Nc3cccc(C(F)(F)F)c3)c3ccccc23)cc1 was read as Shh pathway inh 87*, MITF inh 52, PD-1 reverse act -1 and NOMO-1 viab 116*.
For C[C@@H]1CN([C@@H](C)CO)C(=O)c2cccc(NS(=O)(=O)c3ccc(Cl)cc3)c2O[C@H]1CN(C)S(=O)(=O)c1cccs1 the results were Shh pathway inh -16, MITF inh -10 and NOMO-1 viab 0.
`CCCCc1ccc2nc(NC(=O)OC)[nH]c2c1` gave Shh pathway inh 41, MITF inh 20 and NOMO-1 viab 120*.
Screening Cc1ccc(Cn2nc(C)cc2C(=O)Sc2ccccc2)cc1 returned Shh pathway inh 28, MITF inh 7, PD-1 reverse act -9 and NOMO-1 viab 92*.
C[C@@H]1CN([C@H](C)CO)C(=O)Cc2cc(NC(=O)Nc3ccc4c(c3)OCO4)ccc2O[C@H]1CN(C)Cc1ccc(Oc2ccccc2)cc1 was read as Shh pathway inh inconclusive, MITF inh 10 and NOMO-1 viab 117*.
Screening C[C@@H]1CN([C@H](C)CO)C(=O)Cc2cc(N(C)C)ccc2O[C@@H]1CN(C)Cc1ccc(C(=O)Nc2ccccc2N)cc1 returned MITF inh 65, PD-1 reverse act -3 and NOMO-1 viab 140*.
`O=c1cc(CSc2cccc3cccnc23)c2ccc(O)cc2o1` gave Shh pathway inh 7, MITF inh -18, PD-1 reverse act -6 and NOMO-1 viab 110*.
C[C@@H]1CN([C@H](C)CO)C(=O)Cc2cc(NS(C)(=O)=O)ccc2O[C@H]1CN(C)CC1CC1 was read as Shh pathway inh 75*, MITF inh -10, PD-1 reverse act 3 and NOMO-1 viab -6.
`C[C@H]1CN([C@@H](C)CO)C(=O)c2cccc(NC(=O)Nc3ccccc3)c2O[C@@H]1CN(C)Cc1ccc(C(=O)Nc2ccccc2N)cc1` gave MITF inh -1, PD-1 reverse act -5 and NOMO-1 viab 127*.
`C[C@H](CO)N1C[C@H](C)[C@H](CN(C)S(=O)(=O)c2cccs2)Oc2c(NC(=O)C3CC3)cccc2C1=O` gave Shh pathway inh 85*, MITF inh -6 and NOMO-1 viab -4.
`CC(=O)Nc1ccc(NC(=O)COc2ccccc2C(=O)Nc2cccc(C)c2C)cc1` gave MITF inh 7, PD-1 reverse act -1 and NOMO-1 viab 12.
Screening Cc1nc2sccn2c(=O)c1CCN1CCC(=C(c2ccccc2)c2ccc(F)cc2)CC1 returned Shh pathway inh 71*, MITF inh -4, PD-1 reverse act -2 and NOMO-1 viab 29.
`CSc1nc(-c2cccnc2)nc(-c2ccc(OC(F)(F)F)cc2)c1C#N` gave Shh pathway inh 10, MITF inh -14, PD-1 reverse act 0 and NOMO-1 viab 12.
Screening Cc1cc(C)cc(NC(=O)COc2ccc3cc(-c4ccccc4)c(=O)oc3c2)c1 returned MITF inh -24, PD-1 reverse act -4 and NOMO-1 viab 66.
CSC(N)=Nc1c(Cl)cccc1Cl was read as Shh pathway inh -17, MITF inh -29, PD-1 reverse act 0 and NOMO-1 viab 21.
For C[C@@H]1CN([C@@H](C)CO)C(=O)Cc2cc(NC(=O)Nc3ccccc3)ccc2O[C@@H]1CN(C)Cc1ccc(C(=O)Nc2ccccc2N)cc1 the results were MITF inh -10, PD-1 reverse act -4 and NOMO-1 viab 124*.
Screening Cc1cccc(NC(=O)C2CN(S(=O)(=O)c3ccccc3)CCN2S(=O)(=O)c2ccccc2)c1 (configuration not stated) returned MITF inh -8 and NOMO-1 viab 6.
`CC(C)=CCc1c(O)cc2oc3c(CC=C(C)C)c(O)c(O)c(CC=C(C)C)c3c(=O)c2c1O` gave Shh pathway inh 103*.
For COc1ccc(S(=O)(=O)N(C)CC(=O)Nc2cc([N+](=O)[O-])ccc2C)cc1C the results were MITF inh 26 and NOMO-1 viab -5.
`O=C(O)Cc1ccc(NC(=O)CN2C(=O)c3ccccc3C2=O)cc1` gave MITF inh -6, PD-1 reverse act 2 and NOMO-1 viab 28.
O=C(CN1C(=O)C2C3C=CC(C4CC34)C2C1=O)Nc1ccc(Oc2ccc(Br)cc2)cc1 (configuration not stated) was read as MITF inh 72, PD-1 reverse act -2 and NOMO-1 viab 86*.
`C[C@H](CO)N1C[C@H](C)[C@H](CN(C)Cc2ccc(C(=O)Nc3ccccc3N)cc2)Oc2c(NC(=O)Nc3ccc4c(c3)OCO4)cccc2C1=O` gave MITF inh 7, PD-1 reverse act -2 and NOMO-1 viab inconclusive.
For C[C@H](CS)C(=O)N1CCC[C@H]1C(=O)O the results were Shh pathway inh -23, MITF inh 0 and NOMO-1 viab 12.
For C=C1CC[C@@H]2[C@](C)(CO[C@@H]3O[C@H](CO)[C@@H](O)[C@H](O)[C@H]3O)CCC[C@@]2(C)[C@@H]1CCC1=CCOC1=O the results were Shh pathway inh -27, MITF inh 0, PD-1 reverse act -2 and NOMO-1 viab 16.
Screening C[C@H]1CN([C@@H](C)CO)C(=O)c2cc(NC(=O)Nc3ccc(C(F)(F)F)cc3)ccc2O[C@@H]1CN(C)Cc1ccccc1 returned MITF inh 8, PD-1 reverse act -2 and NOMO-1 viab 94*.
Screening C[C@@H]1CN([C@@H](C)CO)C(=O)c2cc(NC(=O)Cc3cn(C)c4ccccc34)ccc2O[C@@H]1CN(C)Cc1ccc(Cl)c(Cl)c1 returned MITF inh 40, PD-1 reverse act -4 and NOMO-1 viab 92*.

High-throughput results: PubChem BioAssay, Broad Institute
